# Data: paper PMC12864922, “TDP-43 directly inhibits mRNA accumulation in neurites through modulation of mRNA stability”
# Over roughly 9,900 sequences, “r (bound/input frequency ratio)” has its median near 0.7; the highest 2% begin near 6.5. Shown is part of a subset that was picked to be rich in the highest values.
# B1: ENSMUSG00000061578.971|Ksr2 (ssRNA)
# RNA: GGGAGUUCUACAGUCCGACGAUCGCUUCGAUAUCCGCAUGCUAGGAAGGUAGUUUUCCCCCAGAAAGUCCCUUCUAAUAAACAUUGAUGACUUUAGAAUCCAUGACUCAGAAUUUUCCAGAGACCCAAUCCCUCGGGGUCCACUUAGUGAUGGGACCAUACAAGAGUUUAUUUCCAAUUAGAGAAUUGGGUCAACUGGGAAAGGCUUCUUUCCUGGUAACCCUGCUACUGAUACUAUGUUGAAACAGGAAUCGACUCUAACUGCUUUUUGGCCUCUUCCCUGCACGGGAGUCUCAAAAUCAAGCUCUUGCGGUCGCACUAGUGUGGAAUUCUCGGGUGUCAAGG
# B2: ENSMUSG00000058297.456|Spock2 (ssRNA)
# RNA: GGGAGUUCUACAGUCCGACGAUCGCUUCGAUAUCCGCAUGCUAUCACACAGGUCAGAUUAUUGUCGGUCCUGCGGGCCUCAUCCUUGAAUAAGCUGCCUGCCCAGUUCCUCCAUCCGUGUUCCUGCCUGCUCCCGUUCCCUUGUUGCGGGCAGGAGAGGUAGGGCUGUGUUGGAAAGAGUUCAACCAAAUUACGGCAGCACCACAUCUUGCCGAGCCCUGGAGCUGCCCUACUAAGAGCCUCCUUAGCCCUGGGUGCUGGGAAGGAUGGUGUACGUUGGGGAAGUUUGAGGUUGGAGAGAGUACUCUUGCGGUCGCACUAGUGUGGAAUUCUCGGGUGUCAAGG
# B3: ENSMUSG00000029028.209|Lrrc47 (ssRNA)
# RNA: GGGAGUUCUACAGUCCGACGAUCGCUUCGAUAUCCGCAUGCUACAGCAGCUGCACAGAGGACUUGGUGGCCCCGUGCCUUGCCAUCUGGCUGAGAAGAGAACCAGACCCUCAGCCUUCCCCCUCGACACCUUCUCGUUGGUGACCUCUGACCUUAAAGGACCAUUUCUACCUUCUGUAAAAGAACACCUGUUUGGGGUUGCGUGCGGCUUUCAUCCUAAGGCCGUGCGAGAGCCGUUAGCUGUCAGAACUAGUGAAGCUCCAGGCUCCUCGUGGCAGACCCUGGACAACGCUGGUAGCUGUUCCUCUUGCGGUCGCACUAGUGUGGAAUUCUCGGGUGUCAAGG
# B4: ENSMUSG00000029636.505|Wasf3|28:32 (ssRNA)
# RNA: GGGAGUUCUACAGUCCGACGAUCGCUUCGAUAUCCGCAUGCUAAUCAUUUAUGAGCAUAGGAUGAUGAGGCACACAAAGCUUUGUAAUAUUUUCAGCAGAAAUGCGUGAUACAUUUGAAUCCAUUGAGGUCUGGAGGGAGGGUAUCAGCCAGAGUAGCAAGGCGGUUUUGUUUAUUUGUUUGUUUUUUUGUUUGUUUGUUUUAUGAAGGAGAGUAUCUGUUAUCUUGCAGUAUUAUCAAUGCAGUUGUAAAUUGAAUCUAAAGUGGUAUUUAAAACUGUCAAACAAUUUUUAAUCUGUUUGUACUCUUGCGGUCGCACUAGUGUGGAAUUCUCGGGUGUCAAGG
# B5: ENSMUSG00000031028.267|Tub (ssRNA)
# RNA: GGGAGUUCUACAGUCCGACGAUCGCUUCGAUAUCCGCAUGCUAUGCUUUGAAAUAGAUAUGUUUGGAAACGCUAAGUAGAAGUUUAAAAAGUAGAGUCAUGUAGAGUCAUGCUUUGAAUAUGUGGGUCAUGCUUUAGAUAUGAAGAGGCUAUGCAGGUAAGGAGGCUGGAUUGAUGUAAAUGGAAGUAGUACUUUAAGAAAGCUCUAGAUUUCCCAGGUUGGACACUCGACGAAAGGCACACCUGCUGCAGCAGGUUCUGACACACCUGAGCCAUACAUUGCCAUCAGAGAACCCUCAGCGAGCUCUUGCGGUCGCACUAGUGUGGAAUUCUCGGGUGUCAAGG
# B6: ENSMUSG00000043670.108|Diras1 (ssRNA)
# RNA: GGGAGUUCUACAGUCCGACGAUCGCUUCGAUAUCCGCAUGCUACUUUCACCUGAUCCUGUCCUUUCCCCGUGACCUCUGACCUGUGGCCUUCCCUGGGUCCAGAACACCCCUGUCCUCUCCUGUCUGCACACCAGGGUGGAUGGGCCCGAGGGCUGGGCCUCAGGCACCAGGCAAUAAACACAGGGCCUGCAGCAAUGCCCUGGCCACCCCGAGUACCACCUCUGGAAUAGCAGACGCCCACAGCACAAGCCCAGGACUGUCCCUUCAGGGGAGGCACACUGGAACCCUGAACUUGGAGUGUGCUCUUGCGGUCGCACUAGUGUGGAAUUCUCGGGUGUCAAGG
# B7: ENSMUSG00000061578.1206|Ksr2 (ssRNA)
# RNA: GGGAGUUCUACAGUCCGACGAUCGCUUCGAUAUCCGCAUGCUAUAUGGACACACUAGAAAGCCCAUCCUAGGUCUUUCCAUGGUCUCUCACACCCCUGUCCCCGUCCCCUCCACCCCCCGGCAGCAUGCUUCACUCUAUGAAUGAGCCGCUGGGAUAUUGACAUGGAGAUGUGUUGAUGGAAAAAGCCUCCACACCCAACAUAACUCUCCAGAGAGAUAUUGAAAGUGAUGGGCAGAGAGUCUGACAAUGACCCAGGGGUCAUUGUGAGUCCUAGGCUGAAUCUGUAAUGGGGUCCAAAGUGCCUCUUGCGGUCGCACUAGUGUGGAAUUCUCGGGUGUCAAGG
# B8: ENSMUSG00000022095.191|Fam160b2 (ssRNA)
# RNA: GGGAGUUCUACAGUCCGACGAUCGCUUCGAUAUCCGCAUGCUACCUGGGCAAGGAGGAGCAGGCCAGAGCCCCUUUUGCUUCCUUUUCCUGCCCAUGCCACCUCUCGAAGCCGGGCACAGGUUGCCAGGAGGUGACAUGAAAGAGGAGGAAACUCCAUGACCUCUACAUCCCCCGCAGUCCUCCCAGCGGGGGAGGACUUCUCUGCUGCUCCGAAGAACAUCAUGCACUCCUGUGUGUGUGUGUGAGUGUGUGUGUGUGUGUGUGUGUGUGUGUGUGUGUAUGUGUGUGUAUAUGUGUGUGUGCUCUUGCGGUCGCACUAGUGUGGAAUUCUCGGGUGUCAAGG
# B9: ENSMUSG00000022095.183|Fam160b2 (ssRNA)
# RNA: GGGAGUUCUACAGUCCGACGAUCGCUUCGAUAUCCGCAUGCUACGGCGCCAGGCAUUACCUCACAACAGGCCUGCAGUUGUUGGCUUCCCUCCUGGGCAAGGAGGAGCAGGCCAGAGCCCCUUUUGCUUCCUUUUCCUGCCCAUGCCACCUCUCGAAGCCGGGCACAGGUUGCCAGGAGGUGACAUGAAAGAGGAGGAAACUCCAUGACCUCUACAUCCCCCGCAGUCCUCCCAGCGGGGGAGGACUUCUCUGCUGCUCCGAAGAACAUCAUGCACUCCUGUGUGUGUGUGUGAGUGUGUGUGCUCUUGCGGUCGCACUAGUGUGGAAUUCUCGGGUGUCAAGG
# Molecular target: TDP-43 (Homo sapiens, UniProt Q13148 1-414)
# Sequence (Q13148 whole entry): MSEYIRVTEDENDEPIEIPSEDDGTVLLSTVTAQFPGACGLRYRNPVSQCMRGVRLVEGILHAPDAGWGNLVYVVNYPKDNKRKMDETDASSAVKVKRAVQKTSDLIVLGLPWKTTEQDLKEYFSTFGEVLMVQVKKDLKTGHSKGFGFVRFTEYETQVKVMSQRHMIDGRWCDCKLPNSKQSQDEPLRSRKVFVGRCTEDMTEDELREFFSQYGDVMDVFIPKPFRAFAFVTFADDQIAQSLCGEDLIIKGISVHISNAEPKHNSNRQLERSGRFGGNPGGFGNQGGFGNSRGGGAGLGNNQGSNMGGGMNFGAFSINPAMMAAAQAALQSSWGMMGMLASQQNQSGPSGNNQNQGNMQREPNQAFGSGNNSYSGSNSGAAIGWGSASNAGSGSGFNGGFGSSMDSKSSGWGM
# Experiment: RNA Bind-n-Seq with designed 260-mer pool; 25 mM Tris-HCl, 150 mM KCl, 3 mM MgCl2, BSA (printed 500 mg/mL), 20 units/mL SUPERase IN; pH not stated; 500 nM RNA pool, 1 h, 4 C; TDP-43 5, 50, 500 nM; high values mean tight binding
# Conditions: protein: recombinant; tags: SBP (GST cleaved off with PreScission; pGEX-GST-SBP)
# Summary of the method: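 The incubation lasted 1 h at 4 °C and used 500 nM of an in vitro-transcribed 260-nt 3′ UTR oligo pool with recombinant SBP-tagged TDP-43 at 5, 50 or 500 nM immobilized on streptavidin beads. It took place in 25 mM Tris-HCl, 150 mM KCl, 3 mM MgCl2, BSA and SUPERase IN. Bound RNA was washed, eluted with biotin, converted to cDNA, PCR-amplified and sequenced to give R, each oligo's normalized abundance in the bound sample divided by that in input. Two independent protein batches provided the duplicates.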
row,Binder,binding signal
1,B1,0.299 R (bound/input frequency ratio)
2,B2,0.782 R (bound/input frequency ratio)
3,B3,0.424 R (bound/input frequency ratio)
4,B4,0.502 R (bound/input frequency ratio)
5,B5,2.93 R (bound/input frequency ratio)
6,B6,1.22 R (bound/input frequency ratio)
7,B7,0.481 R (bound/input frequency ratio)
8,B8,5.73 R (bound/input frequency ratio)
9,B9,1.73 R (bound/input frequency ratio)
